# According to the supplement of paper PMC8975748:
# Where a name gives a salt, the structure may show the parent alone.
# Tested on: Saccharomyces cerevisiae BY4741 SeMeCo community
# Assay: z-score of subpopulation abundance vs DMSO median, subpopulation auxotrophic for LUM; higher = larger share of this subpopulation than in DMSO controls
# Settings: 10 µM; 24 h; SM minimal medium; subpopulation (auxotrophy): LUM
# Outline: (§1)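 Four plasmids, each restoring a single auxotrophy and encoding a distinct fluorescent protein, were carried by a Saccharomyces cerevisiae BY4741 community. After overnight growth to OD600 1.0 and dilution to 0.3, 70 µl per well was grown for 24 h in minimal SM medium on 384-well plates acoustically predosed with library drugs at 10 µM final. Following paraformaldehyde fixation, automated confocal microscopy was used, with single-auxotroph fluorescent strains defining thresholds and autofluorescence correction. Subpopulation abundance was then scored as a z-score against the vehicle-well median.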
row,SMILES,z-score of subpopulation abundance
1,Cc1ccc(-c2ncc(Cl)cc2-c2ccc(S(C)(=O)=O)cc2)cn1 [Etoricoxib],-0.03
2,Cc1ccc(Sc2ccccc2N2CCNCC2)c(C)c1,-0.73
3,CN(C)CCCN1c2ccccc2Sc2ccccc21 [Promazine hydrochloride],0.25
4,CN(C)CCn1nnnc1SCC1=C(C(=O)O)N2C(=O)[C@@H](NC(=O)Cc3csc(N)n3)[C@H]2SC1 [Cefotiam hydrochloride],1.11
5,CN(C)CC(c1ccc(O)cc1)C1(O)CCCCC1 (stereo not given) [Desvenlafaxine],-0.64
6,Cc1ncc([N+](=O)[O-])n1CCOC(=O)c1ccccc1 [Metronidazole Benzoate],-1.13
7,COc1ccccc1OCC(O)CN1CCN(CC(=O)Nc2c(C)cccc2C)CC1 (stereo not given) [Ranolazine 2HCl],-0.47

# Tested on: Saccharomyces cerevisiae BY4741 SeMeCo community
# Assay: z-score of subpopulation abundance vs DMSO median, subpopulation auxotrophic for HLUM; higher = larger share of this subpopulation than in DMSO controls
# Settings: 10 µM; 24 h; SM minimal medium; subpopulation (auxotrophy): HLUM
# Outline: as §1
row,SMILES,z-score of subpopulation abundance
1,Cc1ccnc(NS(=O)(=O)c2ccc(N)cc2)n1 [Sulfamerazine],0.45
2,O=C(O)c1cc(-c2ccc(F)cc2F)ccc1O [Diflunisal],-0.39
3,C[C@@H]1[C@H](O)[C@@H](C)/C=C/C=C/C=C/C=C/C=C/C=C/C=C/[C@H](O[C@@H]2O[C@H](C)[C@@H](O)[C@H](N)[C@@H]2O)C[C@@H]2O[C@](O)(C[C@@H](O)C[C@@H](O)[C@H](O)CC[C@@H](O)C[C@@H](O)CC(=O)O[C@H]1C)C[C@H](O)[C@H]2C(=O)O [Amphotericin B],163
4,CO/N=C(\C(=O)N[C@@H]1C(=O)N2C(C(=O)O)=CCS[C@H]12)c1csc(N)n1 [Ceftizoxime sodium],-0.48
5,COC1C(O)CC(=O)OC(C)CC=CC=CC(OC2CCC(N(C)C)C(C)O2)C(C)CC(CC=O)C1OC1OC(C)C(OC2CC(C)(O)C(O)C(C)O2)C(N(C)C)C1O (stereo not given) [Spiramycin],0.17
6,CC(C)(O/N=C(\C(=O)N[C@@H]1C(=O)N2C(C(=O)[O-])=C(C[n+]3ccccc3)CS[C@H]12)c1csc(N)n1)C(=O)O [Ceftazidime],-0.76
7,C[C@@H]1C/C=C/C=C/C=C/C=C/[C@H](O[C@@H]2O[C@H](C)[C@@H](O)[C@H](N)[C@@H]2O)C[C@@H]2O[C@](O)(C[C@@H](O)C[C@H]3O[C@@H]3/C=C/C(=O)O1)C[C@H](O)[C@H]2C(=O)O [Natamycin],40.5
8,COCCCN1CCC(NC(=O)c2cc(Cl)c(N)c3c2OCC3)CC1 [Prucalopride],-0.34
9,CCOc1cc(NC(C)=O)ccc1C(=O)OC [Ethopabate],2.14
10,CCCSc1ccc2[nH]c(NC(=O)OC)nc2c1 [Albendazole],0.29
11,CN(C)CCN1C(=O)c2cccc3cc(N)cc(c23)C1=O [Amonafide],-0.08
12,COc1ccnc(C[S+]([O-])c2nc3cc(OC(F)F)ccc3[nH]2)c1OC (stereo not given) [Pantoprazole sodium],-0.49
13,CCOC(=O)C1=C(COCCN)NC(C)=C(C(=O)OC)C1c1ccccc1Cl (stereo not given) [Amlodipine Besylate],-1.58
14,CC(C)(C)C(=O)C(Oc1ccc(Cl)cc1)n1ccnc1 (stereo not given) [Climbazole],8.88
15,COc1cc(N)c(Cl)cc1C(=O)NC1CCN(CCCOc2ccc(F)cc2)CC1OC (stereo not given) [Cisapride],-0.17
16,COc1ccc2[nH]c([S+]([O-])Cc3ncc(C)c(OC)c3C)nc2c1 (stereo not given) [Omeprazole],-0.03
17,O=C1CCc2cc(OCCCCc3nnnn3C3CCCCC3)ccc2N1 [Cilostazol],-0.57

row,SMILES,z-score of subpopulation abundance
1,O=c1ccn(C2CC(O)C(CO)O2)c(=O)[nH]1 (stereo not given) [2-deoxyuridine],0.04
2,NC12CC3CC(CC(C3)C1)C2 [Amantadine HCl],-0.01
3,CO/N=C(\C(=O)N[C@@H]1C(=O)N2C(C(=O)OCOC(=O)C(C)(C)C)=C(/C=C\c3scnc3C)CS[C@H]12)c1csc(N)n1 [Cefditoren Pivoxil],0.48
4,O=C1c2cccc3c2[C@H](CCC3)CN1[C@@H]1CN2CCC1CC2 [Palonosetron HCl],-0.14
5,CCCOc1ccc2[nH]c(NC(=O)OC)nc2c1 [Oxibendazole],0.11
6,C[C@]12CC[C@@H]3c4ccc(O)cc4CC[C@H]3[C@@H]1CC[C@@H]2OC(=O)CCC1CCCC1 [Estradiol Cypionate],0.52
7,COc1ccc2c(c1)c(CC(=O)O)c(C)n2C(=O)c1ccc(Cl)cc1 [Indomethacin],-0.35
8,O=C(O)Cc1ccccc1Nc1c(Cl)cccc1Cl [Diclofenac Diethylamine],0
9,COC(=O)C1=C(C)NC(C)=C(C(=O)OCC(C)C)C1c1ccccc1[N+](=O)[O-] (stereo not given) [Nisoldipine],1.09
10,NC(=O)Cc1cccc(C(=O)c2ccccc2)c1N [Nepafenac],0.1
11,CN1C2CCCC1CC(NC(=O)c1nn(C)c3ccccc13)C2 (stereo not given) [Granisetron],-0.81
12,Cc1ccc(Sc2ccccc2N2CCNCC2)c(C)c1,-0.16
13,CN(C)CCn1nnnc1SCC1=C(C(=O)O)N2C(=O)[C@@H](NC(=O)Cc3csc(N)n3)[C@H]2SC1 [Cefotiam hydrochloride],0.99
14,CN(C)CC(c1ccc(O)cc1)C1(O)CCCCC1 (stereo not given) [Desvenlafaxine],-0.91
15,O=C1C(CC[S+]([O-])c2ccccc2)C(=O)N(c2ccccc2)N1c1ccccc1 (racemic) [(+/-)-Sulfinpyrazone],-0.47
16,COc1ccccc1OCC(O)CN1CCN(CC(=O)Nc2c(C)cccc2C)CC1 (stereo not given) [Ranolazine 2HCl],-0.5
